The subject of one assay is Staphylococcus aureus. Conditions: Concentration 32 ug.mL-1;; ASSAY_TEST Inhibition of Bacterial Growth; detection method Absorption (OD600); MEDIA CAMHB; plate type 384well; NBS; CORNING #3640; time 18 hr.
The subject of a further assay is Escherichia coli. Conditions: Concentration 32 ug.mL-1;; ASSAY_TEST Inhibition of Bacterial Growth; detection method Absorption (OD600); MEDIA CAMHB; plate type 384well; NBS; CORNING #3640; time 18 hr.

Structures are written as SMILES. Potency and affinity values are given separately.

This is an account of results in ChEMBL document CHEMBL4513146, “CO-ADD screening of Karazin Kharkiv National University (Ukraine) compounds”.

Regarding `Cc1ccc(Sc2nccn3c(=O)n(CC(=O)Nc4ccccc4Br)nc23)c(C)c1`, the Inhibition is recorded as -0.81% with Staphylococcus aureus and -13.84% in the assay on Escherichia coli.

Turning to `CCc1ccc(N(Cc2ccccc2Cl)S(=O)(=O)c2cccn3c(C)nnc23)cc1`, the figures for the Inhibition in the assay on Staphylococcus aureus and in the assay with Escherichia coli were 18.06% and 0.45%, respectively.

Take `Cc1ccc(-c2ccc3nn(Cc4ccc(Cl)cc4)c(=O)n3n2)cc1C`: the Inhibition in the assay on Staphylococcus aureus is -1.51%; in the assay with Escherichia coli, -5.81%.

For `O=C(CSc1nnc2c3cc(-c4ccc(F)cc4)nn3ccn12)NCCc1ccccc1`, the figures for the Inhibition in the assay on Staphylococcus aureus and in the assay with Escherichia coli were 4.82% and -7.39%, respectively.

As to `COc1ccc(-c2cc3c4nnc(SCC(=O)Nc5ccc(OC)c(Cl)c5)n4ccn3n2)cc1`, the Inhibition with Staphylococcus aureus was 3.66%; with Escherichia coli it was -2.1%.

For `COC(=O)c1ccccc1NC(=O)Cn1nc2c3cc(-c4ccc(Cl)cc4)nn3ccn2c1=O`, the Inhibition is reported as 10.87% in the assay on Staphylococcus aureus and 6.58% in the assay on Escherichia coli.

As for `Cc1ccc(C)c(NC(=O)Cn2nc3ccc(-c4ccc(C)c(C)c4)nn3c2=O)c1`, the Inhibition is listed as -1.85% with Staphylococcus aureus and -17.07% with Escherichia coli.

`CC(C)n1c(=O)c2ccc(C(=O)NC3CCCC3)cc2n2c(=O)n(Cc3cccc(C(F)(F)F)c3)nc12`: the Inhibition worked out at 8.2% with Staphylococcus aureus and 0.25% in the assay with Escherichia coli.

In the case of `COc1ccc(NC(=O)Cn2nc3ccc(SCc4ccc(Cl)cc4)nn3c2=O)cc1Cl`, the figures for the Inhibition with Staphylococcus aureus and in the assay with Escherichia coli were -4.58% and -11.11%, respectively.

Consider `CCOc1ccc(NC(=O)Cn2nc3c4c5c(sc4ncn3c2=O)CCCC5)cc1`, for which the Inhibition in the assay with Staphylococcus aureus is recorded as -17.71%; with Escherichia coli it was 0.82%.

For the molecule `Cc1ccc(Cl)cc1N1CCN(C(=O)CCc2nnc3c4cc(-c5ccccc5)nn4ccn23)CC1`, the results for the Inhibition in the assay on Staphylococcus aureus and in the assay on Escherichia coli were 1.17% and -6.03%, respectively.

Consider `COc1cccc(-n2ccn3c(SCC(=O)c4ccc(C)cc4C)nnc3c2=O)c1`, for which the Inhibition was 12.17% in the assay on Staphylococcus aureus and -2.43% with Escherichia coli.

`O=c1n(Cc2nc(-c3ccc(F)cc3)no2)nc2ccc(-c3ccccc3)nn12`: the Inhibition is given as 3.21% in the assay on Staphylococcus aureus and -3.67% in the assay with Escherichia coli.

On to `Cc1cccc(NC(=O)Cn2nc3c4cc(-c5ccc(Cl)cc5)nn4ccn3c2=O)c1C`, for which the Inhibition was 5.13% with Staphylococcus aureus and -1.29% in the assay with Escherichia coli.

For `COc1cccc(-n2ccn3c(SCC(=O)NCc4ccco4)nnc3c2=O)c1`, the Inhibition with Staphylococcus aureus was 13.02%; in the assay with Escherichia coli, -1.73%.

For the molecule `COc1ccc(-c2cc3c4nn(CC(=O)Nc5ccc(OC)c(Cl)c5)c(=O)n4ccn3n2)cc1`, the results for the Inhibition in the assay with Staphylococcus aureus and in the assay on Escherichia coli were -2.49% and -6.71%, respectively.

Regarding `O=c1n(Cc2nc(-c3ccc(OC(F)(F)F)cc3)no2)nc2ccc(-c3ccccc3)nn12`, the figures for the Inhibition with Staphylococcus aureus and with Escherichia coli were -0.65% and -5.47%, respectively.

Turning to `Cc1ccc2c(c1)N(C(=O)Cn1nc3ccc(S(=O)(=O)C(C)(C)C)nn3c1=O)CCO2`, the Inhibition came to 10.43% in the assay on Staphylococcus aureus and 3.75% in the assay with Escherichia coli.

Regarding `Cc1cccc(Sc2nccn3c(=O)n(CC(=O)N4CCN(c5ccc(F)cc5)CC4)nc23)c1`, the Inhibition with Staphylococcus aureus is reported as -10.95%; in the assay on Escherichia coli, -6.75%.

In the case of `CCCN(C)c1nccn2c(=O)n(CC(=O)Nc3cccc(Br)c3)nc12`, the results for the Inhibition in the assay with Staphylococcus aureus and with Escherichia coli were 10.78% and -4.19%, respectively.

For `CC(C)CCNC(=O)Cn1nc2n(CC(C)C)c(=O)c3sccc3n2c1=O`, the figures for the Inhibition in the assay with Staphylococcus aureus and in the assay on Escherichia coli were 4.95% and -1.56%, respectively.

For the molecule `COc1cccc(CNC(=O)CSc2nnc3c(=O)n(-c4cccc(OC)c4)ccn23)c1`, the results for the Inhibition in the assay with Staphylococcus aureus and in the assay on Escherichia coli were 1.1% and 0.96%, respectively.

Consider `Cc1ccc(CN(c2ccc3c(c2)OCO3)S(=O)(=O)c2ccc3nnc(C)n3c2)cc1`, for which the results for the Inhibition with Staphylococcus aureus and in the assay on Escherichia coli were -0.98% and -3.16%, respectively.

For the molecule `CCc1cccc(NC(=O)Cn2nc3c(SCc4ccc(Cl)cc4)nccn3c2=O)c1`, the Inhibition with Staphylococcus aureus is on record as -8.25%; in the assay with Escherichia coli, -12.19%.

Regarding `COc1ccc(-n2ccn3c(=O)n(Cc4ccccc4Cl)nc3c2=O)cc1Cl`, the Inhibition in the assay with Staphylococcus aureus stood at 3.32%; in the assay on Escherichia coli, 3.28%.

For the molecule `CC(C)(C)OC(=O)CN(c1ccc2c(c1)OCCO2)S(=O)(=O)c1ccc2nncn2c1`, the Inhibition is 6.06% in the assay with Staphylococcus aureus and -4.04% in the assay on Escherichia coli.

For `O=C(CCc1nnc2c3cc(-c4ccccc4)nn3ccn12)N1CCN(C(=O)c2ccco2)CC1`, the Inhibition was determined as 7.4% in the assay with Staphylococcus aureus and 0.93% in the assay on Escherichia coli.

Consider `COc1ccc(C(=O)CSc2nnc3c(=O)n(-c4cccc(OC)c4)ccn23)cc1`, for which the Inhibition in the assay with Staphylococcus aureus is recorded as 14.49%; with Escherichia coli it was -2.33%.

For `Cc1cccc(NC(=O)Cn2nc3c(SCc4ccccc4)nccn3c2=O)c1C`, the Inhibition in the assay on Staphylococcus aureus is on record as -0.26%; in the assay with Escherichia coli, -6.74%.

For `O=C(Cn1nc2c(SC3CCCCC3)nccn2c1=O)Nc1ccc(Br)cc1`, the Inhibition in the assay on Staphylococcus aureus is given as 7.56%; in the assay on Escherichia coli, -4.82%.

On to `COc1ccc(-n2ccn3c(-c4ccc([N+](=O)[O-])cc4)nnc3c2=O)cc1`, for which the Inhibition in the assay with Staphylococcus aureus is given as 12.69%; in the assay with Escherichia coli, -0.05%.

As to `COc1cc(OC)c(NC(=O)Cn2nc3c(Oc4ccc(C)cc4)nccn3c2=O)cc1Cl`, the Inhibition in the assay with Staphylococcus aureus is 4.71%; with Escherichia coli it was -4.58%.

Consider `O=C(Cn1nc2ccc(SCc3ccc(Cl)cc3)nn2c1=O)Nc1cccc(F)c1`, for which the Inhibition in the assay on Staphylococcus aureus was -14.75%; with Escherichia coli, -12.61%.

As for `Cc1cc(C)c(NC(=O)CSc2nc3ccccc3n3c(C)nnc23)c(C)c1`, the Inhibition is given as 9.68% in the assay with Staphylococcus aureus and -6.86% in the assay with Escherichia coli.

On to `CCc1nnc2c(S(=O)(=O)N(Cc3cccc(OC)c3)c3ccc(F)cc3)cccn12`, for which the figures for the Inhibition in the assay on Staphylococcus aureus and in the assay on Escherichia coli were -5.69% and -8.61%, respectively.

One may read the Inhibition as the relative decrease from the control value, in per cent.
